Some test systems named below: SR leukemia; RPMI-8226 leukemia; OVCAR-8 ovarian; OVCAR-5 ovarian; OVCAR-4 ovarian; SK-OV-3 ovarian; IGROV1 ovarian; OVCAR-3 ovarian; HS 578T breast; NCI/ADR-RES ovarian; T-47D breast; BT-549 breast; MDA-MB-435 melanoma; SW-620 colon; MCF7 breast; HCT-116 colon; HCC-2998 colon; KM12 colon.
Assay in all cases: NCI-60 one-dose screen, 48 h (100 = growth as untreated, 0 = no growth, -100 = all killed)
Conditions in all cases: 10 µM unless noted

The panel holds about 83,000 compounds, 20% with a hit somewhere; the sample as a whole holds those more often.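 Results are percent growth after 48 hours of single-concentration exposure. 100 means growth as in untreated cells, lower positive values show inhibition; negative values down to -100 show cell death.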 Unmarked numbers belong to inactive results. Activity calls are given as the source filed them. How the source made its calls: active means growth percent below 10; inactive means the rest.

Regarding `COc1ccc(N2C(=O)c3cc(OC)c(OC)cc3NC2SCc2ccccc2)cc1` (stereo unspecified), the growth in the assay on SR leukemia was 83.5%; with RPMI-8226 leukemia, 114%; in the assay on OVCAR-8 ovarian, 103%; with OVCAR-5 ovarian it was 109%; in the assay with OVCAR-4 ovarian it was 102%; with SK-OV-3 ovarian, 112%. In addition, the growth with IGROV1 ovarian is 102%; in the assay on OVCAR-3 ovarian, 125%; in the assay on HS 578T breast, 125%; with NCI/ADR-RES ovarian it was 99.7%; in the assay on T-47D breast, 98.5%; in the assay with BT-549 breast, 106%. Besides, the growth in the assay on MDA-MB-435 melanoma was 107%; in the assay on SW-620 colon it was 114%; in the assay on MCF7 breast it was 96.3%; in the assay with HCT-116 colon, 100%; with HCC-2998 colon, 121%; with KM12 colon it was 108%.

`COc1ccc(CN2C(=O)/C(=C/c3nc(CO)cs3)SC2=S)cc1`: the growth with SR leukemia is 33.8%; in the assay with RPMI-8226 leukemia it was 18.5%; in the assay with OVCAR-8 ovarian, 96.7%; in the assay on OVCAR-5 ovarian, 107%; in the assay with OVCAR-4 ovarian, 107%; in the assay with SK-OV-3 ovarian, 109%. The growth was 89.9% with IGROV1 ovarian; 80.8% in the assay on OVCAR-3 ovarian; 101% with HS 578T breast; 97.8% in the assay with NCI/ADR-RES ovarian; 53% with T-47D breast; 99.9% with BT-549 breast. The growth in the assay on MDA-MB-435 melanoma is 89.7%; with SW-620 colon it was 77.8%; with MCF7 breast it was 12%; in the assay on HCT-116 colon, 75%; in the assay with HCC-2998 colon, 109%; in the assay on KM12 colon, 9.43% (active).

Regarding `COc1ccc(Cn2cc3c(c2-c2ccccc2)CCCc2cnoc2-3)cc1`, the growth in the assay on SR leukemia is 21.1%; in the assay with RPMI-8226 leukemia, 59.8%; in the assay on OVCAR-8 ovarian it was 78.8%; in the assay on OVCAR-5 ovarian, 80.7%; with OVCAR-4 ovarian, 90.2%; with SK-OV-3 ovarian, 83.7%. Further, the growth is 51.5% in the assay on IGROV1 ovarian; 22% in the assay on OVCAR-3 ovarian; 64.9% in the assay with HS 578T breast; 29.8% in the assay on NCI/ADR-RES ovarian; 56.4% with T-47D breast; 77.3% in the assay on BT-549 breast. The growth was -11.2% (active) in the assay on MDA-MB-435 melanoma; 28.2% in the assay on SW-620 colon; 22.9% in the assay with MCF7 breast; 28.8% with HCT-116 colon; 87.9% in the assay with HCC-2998 colon; 32% in the assay with KM12 colon.

For `COc1cc(/C=N/n2cnc3oc(-c4ccccc4)cc3c2=N)cc(CN2CCCCC2)c1O`, the growth was 28.9% in the assay on SR leukemia; -30.4% (active) in the assay with RPMI-8226 leukemia; -38.7% (active) in the assay on OVCAR-8 ovarian; -81% (active) in the assay with OVCAR-5 ovarian; -63.1% (active) with OVCAR-4 ovarian; 105% in the assay with SK-OV-3 ovarian. The growth in the assay with IGROV1 ovarian is -82.5% (active); in the assay on OVCAR-3 ovarian, 114%; in the assay on HS 578T breast, -35.9% (active); in the assay with NCI/ADR-RES ovarian, -0.827% (active); with T-47D breast, -33.1% (active); in the assay with BT-549 breast it was -55.4% (active). For the same compound, the growth was -91.8% (active) in the assay with MDA-MB-435 melanoma; -70% (active) in the assay on SW-620 colon; -80.5% (active) in the assay with MCF7 breast; -89.1% (active) in the assay with HCT-116 colon; -46.8% (active) in the assay with HCC-2998 colon; -72.6% (active) in the assay with KM12 colon.

In the case of `COc1cc(/C=N/n2cnc3oc(-c4ccccc4)cc3c2=N)cc(CN2CCOCC2)c1O`, the growth in the assay on SR leukemia is 32%; in the assay with RPMI-8226 leukemia it was 27.5%; in the assay on OVCAR-8 ovarian it was 60.4%; in the assay on OVCAR-5 ovarian, 84.2%; with OVCAR-4 ovarian it was 72.6%; with SK-OV-3 ovarian, 68.4%. Besides, the growth was 21.7% with IGROV1 ovarian; 108% in the assay on OVCAR-3 ovarian; 14.8% in the assay on HS 578T breast; 72.5% in the assay with NCI/ADR-RES ovarian; 81.6% in the assay on T-47D breast; 109% with BT-549 breast. The growth in the assay on MDA-MB-435 melanoma is 60.8%; with SW-620 colon, 86.1%; with MCF7 breast, 73.8%; with HCT-116 colon, 29.8%; with HCC-2998 colon, 101%; with KM12 colon, 41.1%.

On to `COc1ccc(/C=N/Nc2nc(N/N=C/c3ccc(OC)cc3O)nc(N3CCOCC3)n2)c(O)c1`, for which the growth in the assay with SR leukemia is 27.4%; in the assay on RPMI-8226 leukemia it was 41.7%; in the assay on OVCAR-8 ovarian, 69.1%; in the assay with OVCAR-5 ovarian it was 68.1%; in the assay on OVCAR-4 ovarian, 63.1%; in the assay on SK-OV-3 ovarian, 89.1%. Besides, the growth is 51.1% in the assay with IGROV1 ovarian; 19.1% in the assay on OVCAR-3 ovarian; 77.7% with HS 578T breast; 23.1% with NCI/ADR-RES ovarian; 42.4% with T-47D breast; 90.3% in the assay on BT-549 breast. Besides, the growth is 81% in the assay with MDA-MB-435 melanoma; 36.3% with SW-620 colon; 51.7% in the assay with MCF7 breast; 34.4% in the assay on HCT-116 colon; 81.1% in the assay with HCC-2998 colon; 51.4% with KM12 colon.

For the compound `N/C(=N\c1nc2c(Cl)cccc2s1)C(Cl)(Cl)Cl`, the growth is 94.2% in the assay on SR leukemia; 53.3% with RPMI-8226 leukemia; 87.6% with OVCAR-8 ovarian; 95.5% in the assay with OVCAR-5 ovarian; 76% in the assay with OVCAR-4 ovarian; 91.3% in the assay on SK-OV-3 ovarian. Moreover, the growth in the assay with IGROV1 ovarian was 89.1%; in the assay on OVCAR-3 ovarian it was 57.9%; with HS 578T breast it was 80.2%; in the assay on NCI/ADR-RES ovarian, 89%; with T-47D breast it was 42.4%; with BT-549 breast, 111%. In addition, the growth with MDA-MB-435 melanoma was 89.1%; in the assay on SW-620 colon, 82.5%; in the assay with MCF7 breast, 49.3%; with HCT-116 colon, 69.7%; in the assay with HCC-2998 colon, 72.9%; with KM12 colon, 41.5%.

These data come from PubChem BioAssay (NCI).
